Pemphigus Ab inh – blocks pemphigus antibody binding to human desmoglein-3. DSG3-coupled beads, scFv-anti-DSG3-GFP binding, flow cytometry; stronger effect = lower value. P32926. binding (percent of control), % at 10 µM. AID 588358. hit rate 0.48% among 310,000;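 active means binding more than 3 SD below its plate's average and above zero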
NTR1 ag – NTR1 (human) agonism; NTR1-U2OS beta-arrestin-GFP spot imaging, agonist mode; activation, % at 20 µM; hit rate 0.17% among 330,000;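 active means activation at or above 40% of the spot to cytoplasm intensity ratio, with at least 20 cells analyzed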;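 further: 0% = DMSO without peptide and 100% = 100 nM NTR1 peptide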
Target sequence (P30989 whole entry, looked up): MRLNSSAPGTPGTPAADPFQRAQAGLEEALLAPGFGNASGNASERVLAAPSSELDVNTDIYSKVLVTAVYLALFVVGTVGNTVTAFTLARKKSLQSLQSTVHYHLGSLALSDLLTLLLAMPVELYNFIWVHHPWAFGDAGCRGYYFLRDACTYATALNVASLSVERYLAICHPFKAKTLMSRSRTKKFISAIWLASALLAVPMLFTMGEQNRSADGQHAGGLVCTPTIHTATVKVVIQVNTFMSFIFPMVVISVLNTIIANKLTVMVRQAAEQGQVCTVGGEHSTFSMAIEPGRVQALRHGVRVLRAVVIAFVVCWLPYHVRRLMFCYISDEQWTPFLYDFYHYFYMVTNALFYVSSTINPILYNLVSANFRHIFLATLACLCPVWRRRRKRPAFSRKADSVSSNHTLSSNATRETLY
VLA-4 inh – inhibition in a human VLA-4 binding assay; VLA-4 expressing cells, ligand binding flow cytometry; P13612; hit rate 0.2% among 330,000; inhibition, % (about 7 µM as worked out from the volumes in the protocol); in the data active means inhibition above about 50%
AI-2 QS modul – modulates the Vibrio harveyi AI-2 quorum sensing system. activity change, % at 7.5 µM. Vibrio harveyi JMH597 AI-2 luminescence/OD600 ratio, 9 h; stronger effect = lower value; strain lacks LuxN and CqsS sensors; 0 = neutral-control median. hit rate 0.4% among 300,000; in the data active means activity change below about -75%, passing the limit was not always enough;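 further: luminescence divided by OD600 gain over 9 h not by final OD600 alone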
* marks the source's active call; other numbers are inactive results; nt = no result shown. In the library only some 1.1% were active in any assay of this set; here they are far more common.

SMILES	Pemphigus Ab inh	NTR1 ag	VLA-4 inh	AI-2 QS modul
COc1cc(C(C)n2nnc3ccccc32)ccc1O (stereo unspecified)	102	nt	nt	nt
O=C(CSc1nnc2ccccn12)NC(=O)c1ccccc1Cl	97	0	-13	nt
COc1ccccc1CN(C)C(=O)c1sccc1-c1ccccc1	108	4	20	1
Cc1ccccc1OCCC(=O)NNC(=O)c1ccccc1F	nt	0	-5	nt
Cc1ccc(/C=N/NC(=O)CNC(=O)c2ccc(C)c([N+](=O)[O-])c2)o1	107	1	0	16
COc1ccc(OC)c([C@@H]2OCCC=C[C@H]2C)c1	nt	-1	-2	8
O=C(Cn1c2ccccc2c2nc3n(c(=O)c21)CCS3)Nc1ccccc1C(F)(F)F	93*	3	-14	36
CCCCCCNC(=O)c1cc(S(=O)(=O)N2CCc3ccccc32)ccc1F	87*	0	15	3
C=CCn1c(SCc2ccc(F)cc2)nc2c1c(=O)[nH]c(=O)n2C	99	2	-28	-5
O=C(Nc1nccs1)c1ccc(-c2cccc([N+](=O)[O-])c2)o1	64*	2	19	34
C[C@H]1CN([C@@H](C)CO)C(=O)c2cccc(NC(=O)Nc3ccc(C(F)(F)F)cc3)c2O[C@@H]1CN(C)S(=O)(=O)c1ccc(Cl)cc1	100	12	0	nt
COc1ccc(NC(=O)c2ccc(-c3ccc([N+](=O)[O-])cc3)o2)cc1OC	94	10	-17	4
COC(=O)Cc1coc2cc(OC)ccc12	101	0	0	nt
Cc1cccc(C)c1NC(=O)C(C)N1CCCCC1 (stereo unspecified)	nt	0	4	1
c1cnc2nc3c4ccccc4c4ccccc4c3nc2c1	78*	nt	nt	nt
O=[N+]([O-])c1cnc(Sc2ccncn2)s1	100	9	39	-88*
O=[N+]([O-])c1ccc(Cl)c(S(=O)(=O)Nc2ccc3cn[nH]c3c2)c1	nt	3	1	nt
C[C@H](CO)N1C[C@H](C)[C@@H](CN(C)C(=O)c2ccc3ccn(C)c3c2)OCc2cn(nn2)CCCC1=O	95	nt	nt	nt
N#Cc1ccccc1S(=O)(=O)N1CCNS(=O)(=O)c2ccccc21	105	-1	nt	nt
CN(c1ccccc1C(=O)NC1CC2CCC1C2)S(=O)(=O)c1ccccc1 (stereo unspecified)	38*	0	-4	13
CCCc1c(C(=O)N/N=C/C2CC=CCC2)nnn1-c1nonc1N (stereo unspecified)	100	nt	nt	nt
CCOC(=O)CSc1nc(-c2ccccc2)nc2ccc(C)cc12	76*	5	0	2
c1ccc(-c2nnc(SCc3ccncc3)o2)cc1	98	nt	nt	nt
Cc1cc(C)cc(C(=O)OCC(=O)NCc2ccco2)c1	96	0	2	nt
COc1ccc(-c2cn3c(C)c(C(=O)Nc4cccc(NC(C)=O)c4)sc3n2)cc1	80*	12	1	21
SMILES	Pemphigus Ab inh	NTR1 ag	VLA-4 inh	AI-2 QS modul
O=C(CCCN1C(=O)S/C(=C/C=C/c2ccccc2)C1=O)Nc1ccc(C(=O)O)cc1	108	1	0	31
Cc1cccc(C)c1OCc1nnc(SCC(=O)Nc2nccs2)n1-c1ccccc1	34*	1	-5	29
CCOC(=O)/C=C/C(=O)OCC(=O)NCc1ccccc1	103	-2	4	14
Cc1cc(-c2nc3ncccc3o2)ccc1NC(=S)NC(=O)C(C)C	54*	0	7	18
Cc1ccc(S(=O)(=O)N2C[C@@H]3[C@H]4CC[C@H](C4)[C@@H]3[C@@H](C)[C@@H]2c2ccn([Si](C(C)C)(C(C)C)C(C)C)c2)cc1	95	-1	nt	nt
COc1ccc2nc(NC(=O)CSc3nnnn3C3CCCCC3)sc2c1	103	2	12	39
O=C(NCC(=O)N1CCN(C/C=C/c2ccccc2)CC1)c1ccc(OC(F)F)cc1	nt	0	-1	nt
COc1ccccc1-n1cnnc1SCC(=O)Nc1ccccc1	91	-1	8	6
CC(C)CNC(=O)c1ccccc1NC(=O)CN(c1ccccc1)S(=O)(=O)N(C)C	54*	0	5	0
CCOC(=O)C1=C(c2ccccc2)NC(N)=NC1c1ccc(OCc2ccc(C(=O)OC)cc2)cc1 (stereo unspecified)	109	24	-4	-92*
CC1=C(C(=O)N(C)C)CC(CC(=O)NCc2ccco2)C(=O)N1Cc1ccccc1 (stereo unspecified)	86	nt	nt	nt
CC(C)(C)N1NC(=O)Nc2ccccc2C1=O	100	0	-3	25
Cc1ccc(C)c(NC(=S)NC2CC3CCC(C2)N3Cc2ccco2)c1 (stereo unspecified)	80*	0	17	14
c1ccc(CCCNCCCn2cnc3c(OCc4ccccc4)ncnc32)cc1	101	nt	nt	nt
Cn1cnc(C(=O)NCc2ccccc2)c1C(=O)NCc1ccccc1	70*	-2	10	nt
CCOc1ccc(S(=O)(=O)N(CC(=O)NCc2cccnc2)c2ccc(F)cc2)cc1	100	1	-4	17
NS(=O)(=O)c1ccc(NC(=O)COC(=O)Cn2cnc3ccccc3c2=O)cc1	90	1	-14	nt
CCOC(=O)C1(CCOc2ccccc2)CCN(CC(O)CO)CC1 (stereo unspecified)	90*	-1	-6	-11
O=C(NCCCc1ccccc1)c1cc(COc2ccc(F)cc2Cl)on1	35*	3	8	-3
COc1ccc(-c2cn(CCC(=O)O)c(C)n2)cc1	103	-1	22	nt
CC(=O)Nc1cccc(NC(=O)c2ccc(C(=O)Nc3cccc(NC(C)=O)c3)nc2)c1	110	4	4	15
CN(Cc1cccnc1)C(=O)c1cc(COc2ccc3c(c2)CCCC3)on1	112	2	-3	-80*
CCOc1ccccc1C1CC(=O)Nc2cc(OC)c(OC)cc21 (stereo unspecified)	91	2	9	16
CC1(C(=O)N2CCC(CO)(Cc3cccc(C(F)(F)F)c3)CC2)CC1	98*	0	7	-1
CCCN(C(=O)c1cc(-c2ccco2)nc2ccccc12)c1c(N)n(Cc2ccccc2)c(=O)[nH]c1=O	87*	-1	17	8
SMILES	Pemphigus Ab inh	NTR1 ag	VLA-4 inh	AI-2 QS modul
CN(C)S(=O)(=O)c1ccc(C(=O)OCC2CCCO2)cc1 (stereo unspecified)	104	nt	-1	-77*
CC1C(=O)C(C)C(c2cc(Cl)ccc2O)NC1c1cc(Cl)ccc1O (stereo unspecified)	91	60*	26	-3
Cc1cccc(NC(=O)CSc2nnc(-c3ccc(S(=O)(=O)N4CCCC4)cc3)o2)c1	103	0	8	28
COc1ccc(NC(=O)CN(c2ccc(OC)cc2)S(=O)(=O)c2c(C)nn(C)c2C)cc1	-9.2*	0	7	17
Cc1ccc(C(=O)NNC(=S)NC(=O)c2ccc(Cl)cc2)cc1	102	10	1	-127*
CCN(Cc1ccncc1)Cc1ccc(OC)cc1OC	107	0	-2	-2
CN(C(=O)c1cc(-c2cccs2)nn1-c1ccccc1)C1CCS(=O)(=O)C1 (stereo unspecified)	101	nt	nt	nt

Assay outcomes deposited in PubChem BioAssay by several laboratories.
